Results: the supplement of paper PMC10849652
Of roughly 7,900 targets only a part is listed; those with a hit were picked by preference. About 0.6% of all pairs of compound and target were hits.

Each target was assayed with C1=CC=C(C=C1)C2=NC(=C(N2)C3=CC=NC=C3)C4=CC(=C(C=C4)Cl)O (assay: log2 fold change, soluble protein after heating vs DMSO (PISA); higher = thermal stabilisation; K562 cells, 10 uM, 30 min; active = over 0.2 and 3.5 SD of the protein, either way, in both replicates (recomputed)).
In short: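 Quantification of soluble protein used TMTpro 16plex LC-MS/MS, with channel sums equalised. Samples were the supernatant after 21,000xg for 90 min of pooled aliquots from K562 cells (2×10^6 cells/mL) treated with 10 μM compound for 30 min, heated for 3 min over 48°C-58°C, and extracted in PBS with 0.5% NP-40 at 4°C. Values, from duplicates, describe thermal stability against control samples on a log2 fold-change scale.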

UniProt Q9BSU3, sequence (Q9BSU3 whole entry, looked up): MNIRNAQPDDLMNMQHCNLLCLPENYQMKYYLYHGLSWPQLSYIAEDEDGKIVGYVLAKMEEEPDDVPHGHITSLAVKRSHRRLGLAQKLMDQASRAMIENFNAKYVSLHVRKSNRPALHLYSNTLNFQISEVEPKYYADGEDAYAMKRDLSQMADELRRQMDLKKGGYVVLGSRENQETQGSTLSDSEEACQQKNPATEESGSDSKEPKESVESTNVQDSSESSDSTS
UniProt Q96T76, sequence (Q96T76 whole entry, looked up): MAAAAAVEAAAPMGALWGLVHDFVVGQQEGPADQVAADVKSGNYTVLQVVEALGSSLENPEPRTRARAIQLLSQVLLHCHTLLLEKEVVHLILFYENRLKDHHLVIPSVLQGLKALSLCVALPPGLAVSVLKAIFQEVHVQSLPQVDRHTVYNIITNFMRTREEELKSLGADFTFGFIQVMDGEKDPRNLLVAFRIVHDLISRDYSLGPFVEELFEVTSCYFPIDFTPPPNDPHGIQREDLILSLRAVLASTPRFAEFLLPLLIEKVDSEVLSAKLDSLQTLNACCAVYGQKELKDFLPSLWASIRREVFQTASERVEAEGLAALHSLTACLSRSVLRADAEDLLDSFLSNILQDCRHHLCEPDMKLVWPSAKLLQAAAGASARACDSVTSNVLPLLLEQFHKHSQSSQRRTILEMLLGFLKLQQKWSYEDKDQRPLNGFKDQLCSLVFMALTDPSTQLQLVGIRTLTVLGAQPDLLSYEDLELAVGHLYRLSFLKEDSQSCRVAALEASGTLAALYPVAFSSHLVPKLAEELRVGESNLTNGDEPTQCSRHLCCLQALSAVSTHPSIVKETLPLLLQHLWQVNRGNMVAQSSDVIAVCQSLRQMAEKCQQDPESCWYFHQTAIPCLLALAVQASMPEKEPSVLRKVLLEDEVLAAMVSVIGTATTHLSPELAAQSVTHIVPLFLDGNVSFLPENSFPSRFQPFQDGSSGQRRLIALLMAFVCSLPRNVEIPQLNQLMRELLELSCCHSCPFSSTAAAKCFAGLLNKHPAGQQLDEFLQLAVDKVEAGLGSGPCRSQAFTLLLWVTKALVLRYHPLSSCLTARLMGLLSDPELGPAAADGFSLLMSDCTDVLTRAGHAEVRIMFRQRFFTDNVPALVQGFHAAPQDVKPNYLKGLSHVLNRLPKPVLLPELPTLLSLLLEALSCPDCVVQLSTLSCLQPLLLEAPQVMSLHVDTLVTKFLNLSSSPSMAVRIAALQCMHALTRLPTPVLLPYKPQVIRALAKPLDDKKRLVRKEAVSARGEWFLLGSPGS
UniProt Q12769, sequence (Q12769 whole entry, looked up): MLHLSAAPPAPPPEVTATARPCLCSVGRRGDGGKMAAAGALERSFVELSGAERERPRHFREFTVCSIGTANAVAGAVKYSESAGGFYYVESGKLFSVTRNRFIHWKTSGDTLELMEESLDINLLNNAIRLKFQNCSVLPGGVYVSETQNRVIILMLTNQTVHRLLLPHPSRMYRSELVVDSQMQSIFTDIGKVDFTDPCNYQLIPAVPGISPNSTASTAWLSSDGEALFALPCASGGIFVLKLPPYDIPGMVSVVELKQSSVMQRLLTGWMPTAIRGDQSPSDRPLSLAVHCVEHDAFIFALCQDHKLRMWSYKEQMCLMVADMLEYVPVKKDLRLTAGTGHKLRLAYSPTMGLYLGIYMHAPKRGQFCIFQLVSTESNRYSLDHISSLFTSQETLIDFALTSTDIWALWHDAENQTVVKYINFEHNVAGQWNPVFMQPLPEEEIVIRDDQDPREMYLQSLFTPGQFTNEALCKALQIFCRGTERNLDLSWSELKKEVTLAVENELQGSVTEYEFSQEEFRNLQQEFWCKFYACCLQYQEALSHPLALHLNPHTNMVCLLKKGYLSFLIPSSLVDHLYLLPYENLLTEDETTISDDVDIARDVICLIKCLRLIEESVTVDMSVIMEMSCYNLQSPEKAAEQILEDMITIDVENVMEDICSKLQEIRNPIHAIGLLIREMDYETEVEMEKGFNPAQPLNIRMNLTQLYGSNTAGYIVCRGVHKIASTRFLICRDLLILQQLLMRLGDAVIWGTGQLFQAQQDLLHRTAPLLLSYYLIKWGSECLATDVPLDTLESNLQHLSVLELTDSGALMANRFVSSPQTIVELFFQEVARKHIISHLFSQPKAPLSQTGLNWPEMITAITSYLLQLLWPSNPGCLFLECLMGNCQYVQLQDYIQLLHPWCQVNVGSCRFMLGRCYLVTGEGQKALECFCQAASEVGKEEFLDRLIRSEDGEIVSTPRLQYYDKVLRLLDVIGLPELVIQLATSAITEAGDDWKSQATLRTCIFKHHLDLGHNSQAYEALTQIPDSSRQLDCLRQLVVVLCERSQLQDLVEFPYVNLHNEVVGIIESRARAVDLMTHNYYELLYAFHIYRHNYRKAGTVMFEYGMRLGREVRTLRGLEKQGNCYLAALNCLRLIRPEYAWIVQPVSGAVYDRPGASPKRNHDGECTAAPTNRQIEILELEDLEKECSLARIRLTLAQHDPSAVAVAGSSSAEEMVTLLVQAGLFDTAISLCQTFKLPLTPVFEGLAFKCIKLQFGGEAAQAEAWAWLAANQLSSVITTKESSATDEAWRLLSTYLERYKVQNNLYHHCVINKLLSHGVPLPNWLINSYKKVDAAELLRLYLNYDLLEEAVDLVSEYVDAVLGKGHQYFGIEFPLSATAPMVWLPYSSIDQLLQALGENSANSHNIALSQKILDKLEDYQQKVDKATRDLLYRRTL
UniProt Q9Y314, sequence (Q9Y314 whole entry, looked up): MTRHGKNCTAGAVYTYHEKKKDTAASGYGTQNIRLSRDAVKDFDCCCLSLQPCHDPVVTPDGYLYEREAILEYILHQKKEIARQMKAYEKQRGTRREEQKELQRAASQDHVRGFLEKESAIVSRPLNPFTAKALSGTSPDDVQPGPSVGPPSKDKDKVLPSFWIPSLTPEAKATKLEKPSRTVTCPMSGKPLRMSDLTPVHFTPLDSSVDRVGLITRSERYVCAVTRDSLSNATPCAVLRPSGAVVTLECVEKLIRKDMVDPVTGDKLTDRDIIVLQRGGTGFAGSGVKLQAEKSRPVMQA
UniProt O00483, sequence (O00483 whole entry, looked up): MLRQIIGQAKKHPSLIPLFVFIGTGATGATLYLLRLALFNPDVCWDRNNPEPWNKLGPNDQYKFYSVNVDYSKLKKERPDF
UniProt Q9Y2X3, sequence (Q9Y2X3 whole entry, looked up): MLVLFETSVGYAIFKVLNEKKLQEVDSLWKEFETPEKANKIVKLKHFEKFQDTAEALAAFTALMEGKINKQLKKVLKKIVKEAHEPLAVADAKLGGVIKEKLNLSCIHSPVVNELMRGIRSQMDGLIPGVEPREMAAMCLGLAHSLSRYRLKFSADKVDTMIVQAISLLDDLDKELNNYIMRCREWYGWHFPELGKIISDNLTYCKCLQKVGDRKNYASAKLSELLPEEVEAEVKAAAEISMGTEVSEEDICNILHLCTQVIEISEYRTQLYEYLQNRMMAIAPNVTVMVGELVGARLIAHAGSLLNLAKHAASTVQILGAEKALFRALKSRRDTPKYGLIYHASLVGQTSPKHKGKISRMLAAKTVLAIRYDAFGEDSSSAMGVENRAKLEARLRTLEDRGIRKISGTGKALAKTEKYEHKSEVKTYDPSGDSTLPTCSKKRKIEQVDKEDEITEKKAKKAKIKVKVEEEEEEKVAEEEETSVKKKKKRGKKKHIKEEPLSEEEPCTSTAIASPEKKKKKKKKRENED
UniProt Q8N4C8, sequence (Q8N4C8 whole entry, looked up): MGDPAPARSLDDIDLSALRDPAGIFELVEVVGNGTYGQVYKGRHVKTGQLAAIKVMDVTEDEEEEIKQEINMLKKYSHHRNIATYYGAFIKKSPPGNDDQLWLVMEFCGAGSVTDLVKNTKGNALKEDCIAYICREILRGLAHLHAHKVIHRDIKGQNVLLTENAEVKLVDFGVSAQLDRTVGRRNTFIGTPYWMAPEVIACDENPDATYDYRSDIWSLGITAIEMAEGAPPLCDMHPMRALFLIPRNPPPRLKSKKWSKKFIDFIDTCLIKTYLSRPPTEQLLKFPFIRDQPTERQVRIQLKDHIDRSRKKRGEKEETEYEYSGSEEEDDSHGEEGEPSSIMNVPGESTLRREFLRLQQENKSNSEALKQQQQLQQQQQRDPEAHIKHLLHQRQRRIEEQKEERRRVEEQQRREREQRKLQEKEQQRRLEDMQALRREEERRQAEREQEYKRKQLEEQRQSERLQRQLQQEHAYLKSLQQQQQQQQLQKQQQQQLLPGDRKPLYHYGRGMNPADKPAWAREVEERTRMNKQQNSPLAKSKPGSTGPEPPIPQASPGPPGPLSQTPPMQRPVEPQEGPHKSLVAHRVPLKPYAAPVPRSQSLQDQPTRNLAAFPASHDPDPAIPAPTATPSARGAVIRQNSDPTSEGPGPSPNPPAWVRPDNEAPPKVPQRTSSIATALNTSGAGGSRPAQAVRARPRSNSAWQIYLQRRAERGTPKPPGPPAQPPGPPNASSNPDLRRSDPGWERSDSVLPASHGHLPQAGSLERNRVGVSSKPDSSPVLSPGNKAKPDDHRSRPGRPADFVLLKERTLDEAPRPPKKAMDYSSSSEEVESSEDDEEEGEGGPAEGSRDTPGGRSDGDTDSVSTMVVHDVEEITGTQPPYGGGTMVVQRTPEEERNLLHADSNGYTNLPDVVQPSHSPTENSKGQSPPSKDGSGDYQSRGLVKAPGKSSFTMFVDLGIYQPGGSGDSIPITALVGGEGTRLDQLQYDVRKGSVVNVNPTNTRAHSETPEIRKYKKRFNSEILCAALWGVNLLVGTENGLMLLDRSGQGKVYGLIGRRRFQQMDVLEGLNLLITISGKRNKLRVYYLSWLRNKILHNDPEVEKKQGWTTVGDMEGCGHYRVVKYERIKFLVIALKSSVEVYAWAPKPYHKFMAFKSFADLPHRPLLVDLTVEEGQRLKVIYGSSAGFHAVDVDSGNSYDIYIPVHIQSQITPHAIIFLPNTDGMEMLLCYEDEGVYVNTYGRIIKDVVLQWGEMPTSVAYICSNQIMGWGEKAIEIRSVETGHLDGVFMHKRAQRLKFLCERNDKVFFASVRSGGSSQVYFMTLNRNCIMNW
UniProt Q92686, sequence (Q92686 whole entry, looked up): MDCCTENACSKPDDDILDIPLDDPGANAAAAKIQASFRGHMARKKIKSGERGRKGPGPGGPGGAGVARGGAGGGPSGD

log2 fold change, inactive:
NDUFB7 (UniProt P17568) 0.031
MRPL50 (UniProt Q8N5N7) 0.312
NOP58 (UniProt Q9Y2X3) -0.055
MRPS31 (UniProt Q92665) 0.048
NME7 (UniProt Q9Y5B8) 0.06
NUMBL (UniProt Q9Y6R0) 0.042
NME2P1 (UniProt O60361) -0.163
OTUD6B (UniProt Q8N6M0) -0.001
NDUFA4 (UniProt O00483) 0.038
NUP160 (UniProt Q12769) -0.017
MTHFS (UniProt P49914) 0.026
NELFB isoform 2 (UniProt Q8WX92) -0.049
NISCH (UniProt Q9Y2I1) 0.044
MRPS16 (UniProt Q9Y3D3) 0.117
NCAPH (UniProt Q15003) -0.009
NELFA (UniProt Q9H3P2) 0.048
MSL1 (UniProt Q68DK7) 0.066
MSH3 (UniProt P20585) 0.004
NRGN (UniProt Q92686) 0.139
NEU1 (UniProt Q99519) -0.018
NUCKS1 (UniProt Q9H1E3) -0.089
NMRAL1 (UniProt Q9HBL8) 0.029
MTOR (UniProt P42345) 0.034
NAA11 (UniProt Q9BSU3) -0.023
MRPS22 (UniProt P82650) 0.026
NOSIP (UniProt Q9Y314) -0.033
NR2C2AP isoform 2 (UniProt Q86WQ0) -0.08
OSTC (UniProt Q9NRP0) 0.014
NECTIN2 isoform 2 (UniProt Q92692) -0.029
MRPS6 (UniProt P82932) 0.128
MKRN2 (UniProt Q9H000) -0.011
MYO19 (UniProt Q96H55) 0.027
OTUD4 (UniProt Q01804) 0
MSH2 (UniProt P43246) -0.016
MINK1 (UniProt Q8N4C8) -0.064
MIS12 (UniProt Q9H081) -0.063
NA, A0A096LPI6 0.023
MMS19 isoform 8 (UniProt Q96T76) 0.05
